Results as given in PubChem BioAssay AID492972 (The Scripps Research Institute Molecular Screening Center, 2010).
About 930 (0.27%) of roughly 340,000 compounds were called active. The list comes from a sample in which actives are over-represented; it also holds similar structures and randomly drawn compounds. Unmarked numbers belong to inactive results.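 How the source made its calls: active means inhibition above the screen-wide average of all tested compounds plus 3 SD (cut at about 25% in these data); inactive means the rest.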

target: Platelet-activating factor acetylhydrolase IB subunit alpha1 (Homo sapiens) (UniProt Q15102); assay: inhibition of PAF acetylhydrolase 1B subunit 3 – biochemical, fluorescence polarization, human, primary screen (AID 492972); details: recombinant PAFAH1B3, FP-rhodamine probe, at 3.39 µM, stronger effect = higher value;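 further: 0% = enzyme with DMSO only and 100% = wells lacking PAFAH1B3 protein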
Sequence (Q15102 whole entry, looked up): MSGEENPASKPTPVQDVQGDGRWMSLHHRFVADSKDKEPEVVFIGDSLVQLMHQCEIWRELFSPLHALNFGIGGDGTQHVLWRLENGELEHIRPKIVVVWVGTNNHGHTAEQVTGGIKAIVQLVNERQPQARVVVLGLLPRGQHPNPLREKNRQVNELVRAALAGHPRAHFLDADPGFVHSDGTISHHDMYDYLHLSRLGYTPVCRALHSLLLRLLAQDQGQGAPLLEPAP

Row | SMILES | inhibition
1 | O=C(NCCc1ccccc1)Oc1ccc(Cl)cc1 | 2.38%
2 | COc1ccc(N2CCN(C(=O)CN3C(=O)COc4ccccc43)CC2)cc1 | 3.49%
3 | O=C(/C=C(O)/C=C/c1ccc(O)cc1)/C=C/c1ccc(O)cc1 | 36.6% (active)
4 | O=C1Nc2ccc([N+](=O)[O-])cc2C1=Nc1cccc(CO)c1 | 31.8% (active)
5 | Cc1ccc(C)c(NC(=O)NNC(=O)c2ccc3ccccc3c2O)c1 | 39.8% (active)
6 | CC(=O)c1c(C)[nH]c(C(=O)N2CCN(S(=O)(=O)c3ccc(F)c(F)c3)CC2)c1C | 0.06%
7 | CCOC(=O)c1ccc(-c2ccc(C(=O)Nc3cccnc3)o2)cc1 | -6.74%
8 | CCOC(=O)[C@H]1[C@H]2COc3ccc(Br)cc3[C@@H]2N2C(=O)CN(C)C(=O)[C@@]12C | 2.41%
9 | CCC(CO)Oc1cc(NC(=O)c2cccc(F)c2)c2ncn(C(C)C)c2c1 (stereo not given) | -2.61%
10 | CC(=O)N(C1=C(Cl)C(=O)c2ccccc2C1=O)c1ccc(C(=O)O)cc1 | 39% (active)
11 | COCCNC(=O)Nc1ccc2nc(-c3ccco3)c(-c3ccco3)nc2c1 | 26.5% (active)
12 | CC(C)CN1CC(C)C(=O)N(c2ccccc2)C1=S (stereo not given) | 0.15%
13 | Cc1c(-c2ccccc2)n[nH]c1C(=O)N=Nc1c(O)[nH]c2ccccc12 | -61.7%
14 | CCCc1nc(N)nc2c1C(=O)CC(C)(C)C2 | 3.91%
15 | Cn1ncc(Br)c1C(=O)NC1CCCC1 | 4.81%
16 | CCCCCNC(=O)C1c2ccccc2Oc2ccccc21 | -4.51%
17 | O=C1CSC(=S)N1/N=C/c1ccc(O)c([N+](=O)[O-])c1 | 31.7% (active)
18 | N#Cc1c(-c2ccc(Cl)cc2)c2c([nH]c1=S)CCCC2 | 2.52%
19 | ON=C1/C(=N\O)CC2(C/C1=N/O)OCCO2 | 32.1% (active)
20 | C/C=N/N(c1ccccc1)c1ccccc1 | 0.33%
21 | CCCCNC(=O)N(O)C1N(/N=C/c2ccc(N(C)C)cc2)C(=S)SC1(C)C (stereo not given) | 40.5% (active)
22 | CN1C(c2ccc(F)cc2)=CS/C1=C(/C#N)c1nnc2n1-c1ccccc1SC2 | 25.7% (active)
23 | Clc1cc(NC2CCCCC2)ncn1 | 6.06%

Row | SMILES | inhibition
24 | CC(C)N(C)C(=O)CCc1nnc(CCc2c[nH]c3ccccc23)o1 | 1.11%
25 | COc1ccc(C)cc1S(=O)(=O)N(CC(=O)Nc1cccc([N+](=O)[O-])c1)c1ccc(C)cc1 | -21.3%
26 | O=C(NNc1ccccc1Cl)C(O)(c1cccc(C(F)(F)F)c1)c1cccc(C(F)(F)F)c1 | 8.34%
27 | COCCNC(=S)N1CCC(NC(=O)C23CC4CC(CC(C4)C2)C3)CC1 | 7.45%
28 | COc1ccc(C2=NS(=O)(=O)N(C)C(C(=O)N(C)Cc3ccccc3)=C2)cc1 | 9.43%
29 | COc1ccc(C(C)=O)cc1COC(=O)Cn1cnc2ccccc2c1=O | 6.33%
30 | CSCCC(NC(=O)COc1ccccc1)C(=O)Nc1ccc(C)cc1 (stereo not given) | 3.02%
31 | CCCN(CCC)C(=O)C1c2ccccc2Oc2ccccc21 | 27.8% (active)
32 | COc1ccc(-c2cc3n(n2)CCc2nc4ccccc4n2-3)cc1 | 1.18%
33 | Cc1ccc(C)c(NC(=O)COC(=O)CSc2ccccc2)c1 | 1.73%
34 | O=C(NCc1cccnc1)c1ccc(CS(=O)(=O)c2ccc(Br)cc2)o1 | 2.95%
35 | OCCNc1nc2ccccc2n1-c1ncnc2sc3c(c12)CCC3 | 10.6%
36 | O=C(COc1ccccc1)Nc1cc2c3c(c1)CC(=O)N3CCC2 | 3.19%
37 | O=C(/C=C/c1ccc2c(c1)OCCO2)c1ccc(O)cc1 | -1.41%
38 | CN1CCN(C(=O)c2cnn(-c3ccccc3)c2NC(=O)c2ccc([N+](=O)[O-])cc2)CC1 | 6.79%
39 | CCCC1OC23CCCCC2C(C#N)(C#N)C1(C#N)C(=N)O3 (stereo not given) | 27.8% (active)
40 | c1ccc(CC2CCN(c3nc4ccccc4n4cnnc34)CC2)cc1 | -2.84%
41 | CCN(CC(=O)Nc1c(F)cccc1F)C(=O)c1cnc(C)cn1 | -0.64%
42 | CCOc1ccc(S(=O)(=O)n2ccnc2)c2ccccc12 | 4.28%
43 | COc1ccc(N(CC(=O)NCC2CCCO2)C(=O)CCC(=O)Nc2nccs2)c(OC)c1 (stereo not given) | 2.48%
44 | Cc1cc2cc3c(N)[nH]nc3nc2cc1C | 5.34%
45 | COc1ccc(C(=O)OCC(=O)c2ccc(C)c(S(=O)(=O)N3CCOCC3)c2)cc1OC | 14%
46 | O=C(CCCC(=O)N(CC(=O)NC1CCCC1)Cc1ccccc1Cl)Nc1ccccn1 | 7.22%

Row | SMILES | inhibition
47 | Cc1c(C(=O)O)nnn1-c1nonc1N | 3.33%
48 | CCOC(=O)CNC(=O)CSc1ncccc1-c1nc2ccccc2[nH]1 | -4.22%
49 | Cc1nc(CNS(=O)(=O)c2ccc(Oc3ccccc3)cc2)cs1 | 13.7%
50 | CN(CC(=O)NCc1ccc2c(c1)OCO2)CC(=O)Nc1ccc(F)c(F)c1F | 7.36%
51 | COc1ccc(CN(Cc2ccco2)S(=O)(=O)c2ccc(S(=O)(=O)N3CCCC3)cc2)cc1 | 4.29%
52 | CCNC(=O)NNC(=O)C1CC(c2cccs2)=NO1 (stereo not given) | 14.9%
53 | COC(=O)CNC(=O)C(CCSC)NC(C)=O (stereo not given) | -4.04%
54 | O=C(c1cc2cc(Br)cc(Br)c2oc1=O)N1CCOCC1 | 0.41%
55 | CCC(C)NC(=O)CN(C1CCCCC1)S(C)(=O)=O (stereo not given) | -2.01%
56 | CN(Cc1ccccc1)C(=O)C1CCCN(c2ncnc3c2nc2n3CCCCC2)C1 (stereo not given) | 3.41%
57 | O=C(Nc1ccc2ccccc2c1)Nc1ccc2snnc2c1 | -10.5%
58 | COc1cccc(C2CC(c3ccccc3)=NN2S(=O)(=O)c2ccccc2)c1OC (stereo not given) | 0.58%
59 | CCn1ncc(C2=NOC(C(=O)Nc3ccccc3C(=O)OC)C2)c1C (stereo not given) | 9.12%
60 | O=C(Nc1nccs1)C1CCN(S(=O)(=O)c2ccc(Cl)c(C(F)(F)F)c2)CC1 | 7.86%
61 | O=C(NN=C1CCC(=NNC(=O)c2cccnc2)CC1)c1cccnc1 | 8.42%
62 | COc1cccc(Cn2cc(/C=N/NC(=O)c3cc(O)cc(O)c3)c3ccccc32)c1 | 37.5% (active)
63 | O/N=C1\CC2(Cc3nonc31)OCCO2 | 2.79%
64 | O=C(NC1=CC(=O)c2ccccc2C1=O)c1ccccc1 | 28.6% (active)
65 | CCCCNC(=O)N(O)C1N(/N=C/c2ccccc2O)C(=S)SC1(C)C (stereo not given) | -1.86%
66 | CC(C)(C)OC(=O)N1CCC(C(=O)Nc2cccc(C(=O)NCCc3ccccc3)c2)CC1 | -4.3%
67 | O=C(Nc1cccn(Cc2ccccc2Cl)c1=O)NC1CCCCC1 | -6.16%
68 | CCCc1ccc(OCC(O)CN2CCN(C(=O)OCC)CC2)cc1 (stereo not given) | -2.88%
69 | C[C@H](NC(=O)c1ccccc1Cl)C(=O)OCC(=O)N1CCN(c2ccccc2)CC1 | 2.77%

Row | SMILES | inhibition
70 | CC1CCN(CCCn2c(SCC(=O)NC3CCCC3)nc3ccccc3c2=O)CC1 | 6.29%
71 | Cc1ccc(-c2noc(CNC(=O)c3ccoc3C)n2)cc1 | 7.91%
72 | CCC(CO)Oc1cc(NC(=O)c2cccc3ccccc23)c2ncn(C(C)C)c2c1 (stereo not given) | -4.73%
73 | NC(=O)[C@H]1CC2(CC(c3cccc(NC(=O)[C@H]4CCC(=O)N4)c3)=NO2)CN1C(=O)c1ccccc1C(=O)c1ccccc1 (stereo not given in full) | -3.78%
74 | CN(C)CCN=c1cc(-c2ccccc2)oc2ccc(Cl)cc12 | 5.11%
75 | O=C(Nc1ccc(OC(F)(F)F)cc1)c1ccc2c(c1)no[n+]2[O-] | 51.2% (active)
76 | COC(=O)C1=C(C)NC(=O)/C1=C/c1ccc(CNS(=O)(=O)c2ccc(C)cc2)o1 | 10.7%
77 | COc1ccc(NC(=O)CCCC(=O)c2ccccc2)cc1 | -0.24%
78 | CCOCCCN(C)C1CCN(C(=O)c2oc3ccccc3c2NC(=O)COc2cccc(C)c2)CC1 | 7.03%
79 | O=C(Nc1ccc(Br)cc1)C1CCC(=O)N1Cc1ccccc1Cl (stereo not given) | 7.1%
80 | O=P(c1ccc2c(c1)OCCO2)(N1CCOCC1)N1CCOCC1 | 6.13%
81 | CC/C(=N\NC(=O)c1c(C)nc2ccccn12)c1ccc(Cl)cc1 | 2.04%
82 | CCOC(=O)c1ccn(-c2nc(-c3ccco3)cc(C(F)(F)F)n2)n1 | 1.73%
83 | COc1ccc(C(=O)C(C)OC(=O)c2cccc(S(=O)(=O)Nc3c(C)n(C)n(-c4ccccc4)c3=O)c2)cc1 (stereo not given) | 10%
84 | COCCNC(=O)c1snc2ccc(Cl)cc12 | 8.07%
85 | CCCCCC(=O)Nc1ccc(-c2cn3cccnc3n2)cc1 | 8.1%
86 | CN(C(=O)c1cccc(NC(=O)Cc2cccc(NC(=O)C3CCCN(C(=O)C4CC4)C3)c2)c1)C1CCC1 (stereo not given) | 1.82%
87 | Cc1ccc(N2C(=O)S/C(=C/c3cn(C)c4ccccc34)C2=O)cc1 | 1.18%
88 | CN(N)c1nc(N2CCCC2)nc(N2CCCC2)n1 | -3.46%
89 | O=[N+]([O-])c1ccc(N(CCO)Cc2ccccc2)c([N+](=O)[O-])c1 | 4.36%
90 | Cc1ccc(NC(=O)COc2ccc(/C=N\NC(=O)c3cccnc3)cc2)cc1C | -9.46%
